The values that follow come from PubChem BioAssay AID1508600 (Functional Genomics Laboratory (NCATS/FGL), 2020).

The campaign covered roughly 53,000 sequences. About 3,700 (7%) were called active. Only a selection was taken, and actives are over-represented in it overall. Unmarked numbers belong to inactive results.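 How the source made its calls: active means gene knockdowns whose robust z-score for IL-1 alpha signal is at least 2 or at most -2, so actives lie on both sides; inactive means the rest.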

The assay in a line: Components of the Cytosolic LPS Sensing Pathway: Gene Identification via Genome-wide siRNA Screen.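 Further: robust z of the log signal after scaling to non-targeting control siRNA wells of the plate.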 The note with it: RAW264.7 macrophages, IL-1a HTRF, actives lie on both sides, screened at 100 nM (by protocol), cells primed 5 h with Pam3CSK4 first. The method in brief: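 Read-out: IL-1a HTRF on supernatant, divided by plate negative-control median ×100, log-transformed and converted to robust z-score. Cells were RAW264.7 given 100 nM siRNA, Pam3CSK4-primed 5 hours, then LipidA-transfected 24 hour.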
On the technique in general: Time-resolved FRET reads energy transfer from a long-lived donor to a nearby acceptor.
Take GGCACACUUGAGAAGACACTT against Cul5: the z-score was -0.601.

As for GGGAUUUGUUGUCUAAGAUTT against Mapk10, the z-score was -0.54.

As to GCACAAUGGUGUUAAGUCATT against Ado, the z-score is 2.3 (active).

Consider GGACAACUCAGAUUGGACUTT against Adprhl2, for which the z-score was -1.22.

As for GGCUUAGCUUUUGUGAUUCTT against Olfr143, the z-score is -1.24.

In the case of GGCUUUUAGUACUGAUAGUTT against Neu3, the z-score is 2.6 (active).

As to GGAUUUCUACAGGGUGUAUTT against Trim8, the z-score was -1.19.

Consider “GGACCAAGGAUGUUCGCUUTT against Cnr2”, for which the z-score is 1.14.

With GGCUGGUGUAAUCGAAACATT against Ttc39c, the z-score was 0.0501.

On to GGAUUCUCACCAAAUACUUTT against Oprd1, for which the z-score is 0.305.

With GGAAGAAUCCACUUUGAACTT against Chil4, the z-score is 0.048.

Turning to CCACUUUCUAGAAAUCCUATT against Tmem41a, the z-score was -2.14 (active).

As to GGGCGAACAGGACAAUUAUTT against Med22, the z-score was -0.421.

As to GCAAUGUUAUUUUCACCAGTT against Slc3a1, the z-score is 0.61.

For the sequence GGACCUGGAGUAUAUGCUGTT against Mgat4f, the z-score was -0.611.

Regarding GGCCCAUCCCACAAUGAUATT against Atg9b, the z-score is -0.998.

GGCAUUGUUUUCAUUGUGGTT against Cldn7: the z-score is -0.0872.

GAGCCAAGUACCAUCUAUATT against Olfr389: the z-score was 2.28 (active).

With CCUGUACUGAACUACUUGATT against Kctd5, the z-score was 0.0535.

Take GGCCAUCCGCAUUUUUUCCTT against Mex3b: the z-score is -0.34.

Consider GCCAGUUCCUAUCUGGCUUTT against 4931428L18Rik, for which the z-score was 1.03.

CCUACUAUACAAUUCUGCUTT against Clns1a: the z-score was 0.556.

For GGGUUUAGAGACCCUGAGATT against Klc2, the z-score was -2.09 (active).

For the sequence GGACUGAUAUCAUUUCUGATT against Flacc1, the z-score is -1.

With GGAUGUCAACAUUCGAGAUTT against Tmem231, the z-score was 0.993.

With GCACUUAGUCCUACAUGACTT against Fut1, the z-score was -1.21.

Regarding GUGACUCCCAAACUCCUGATT against Olfr1180, the z-score is -1.81.

On to GGAGCAGAUUAAAUCCCUGTT against Krt8, for which the z-score was 2.46 (active).

Turning to GCUCCCAAGUUUACCCAGCTT against Mybphl, the z-score was 0.505.

As to GGACGACAGGAACUGGCAATT against Fbxo9, the z-score was 0.615.

GCAGAUCACCUUUUGUUUATT against Gdap2: the z-score is 0.767.

As for GCAUCGUGCAGAAUUUUGCTT against Ephb1, the z-score was -1.04.

In the case of “CCCUAUUAGUGGAAGCAUGTT against Zfp738”, the z-score was -1.94.

Turning to CCAUCACGAGUGAAUUCGATT against Olfr945, the z-score was -2.13 (active).

On to GGUUCCCAAAGUAGAAGCATT against Dkkl1, for which the z-score is -0.231.

For CGAGGCUAACAAACUCAUATT against Guca2a, the z-score is 0.883.

On to GGUCCUGGACAAAGUGUUUTT against Tubgcp5, for which the z-score was 2.48 (active).

For CGAGAUGGGAGAUUGAAAUTT against Ms4a8a, the z-score is 0.47.

Turning to CGUACUUCAGCGAUUUAAATT against Exoc2, the z-score was 0.555.

Take GGAAUCAUUGACGUAAUCATT against Chil3: the z-score is 1.99.

Turning to GGUCAACCUAAACCAGCAGTT against Csn1s2a, the z-score was -0.182.

With GCAUCUACUAUCCAAGUGATT against Alox8, the z-score was 2 (active).

Consider GGUUGUUCGUGGACACUACTT against Rpl26, for which the z-score is -0.404.

CCUGUGGAUCCAUUUGUUCTT against Tex15: the z-score is -2.25 (active).

In the case of GGUUGUUUAUACCUGUGAUTT against Cfh, the z-score is -0.292.

In the case of GGCUAUAAAAGCACAGUUUTT against Slc25a26, the z-score was -0.61.

Turning to GCCUUGUUACAAAUAGUCGTT against Tcf12, the z-score is 0.266.

On to CCCAGAAGACCCGAACUUUTT against E130006D01Rik, for which the z-score was 0.378.

For GUCACUAUUAAGACACUUATT against Nudcd3, the z-score is 0.157.

Take CGACAACAAUCUGGCCUAUTT against Ap2s1: the z-score is 2.09 (active).

As to GCUGUUUUCUUUCCAUUUCTT against Olfr981, the z-score is -1.1.

In the case of GGGACUUGAGUAGCUGACUTT against Sgta, the z-score is -1.49.

Regarding GCUGGAGAUCUAAAAACAGTT against Mphosph10, the z-score was 1.54.

With GGCUAUGCUUUUGUCCAGUTT against Raly, the z-score was -0.392.

On to GCACAUGUGUUUAUACAUUTT against Sfxn3, for which the z-score was -0.556.

For GGCUGUUCAAAGUGACCCUTT against Hbp1, the z-score was -3.11 (active).

Consider GGACUCCUACAUGAUUGCUTT against Slc52a2, for which the z-score was -0.362.

GGUGAACGACUCCAUGUAUTT against Nectin1: the z-score is -0.448.

As for CCCAUCUCACUAUUUAAUATT against Lrrc3b, the z-score was -1.23.

With GGCUUUCGGUUAUGACCAATT against Alas2, the z-score is -0.385.

Regarding CCUUAUUUUACGGAACUGCTT against Olfr1018, the z-score is 2.11 (active).

For the sequence GCGCAGGUUGGAUGAAUGUTT against Psme3, the z-score is -0.433.

CCAGAUUGUGUUCACGAUGTT against Rasgrf2: the z-score was 0.888.

For GGUAAAGGUAAACUUAUACTT against Vmn1r148, the z-score was -4.68 (active).

For GGCAGAGAAUCAGCUCCUUTT against Il16, the z-score was 0.377.

With GGCUGUUUGCCAAAAAAAATT against Ppp1r16a, the z-score is -0.36.

In the case of GGACUGAGAACCAAAGCUGTT against D630044L22Rik, the z-score was -3.15 (active).

Turning to GAUCACACUGAAAUCAUCATT against Nudt11, the z-score is -1.71.

Take GGACAAUGAUUUUCUGAUUTT against Sv2b: the z-score was 0.962.

For GGCAUUGAUCACUGACAGCTT against 9530077C05Rik, the z-score is 0.827.

Consider GGAGUACGUGAUUGCUCUGTT against Rcvrn, for which the z-score was -2.45 (active).

With GCAGAAACGAUUGUACCAUTT against Ar, the z-score is 1.37.

Regarding GGAGGAAAGACGAAUCAACTT against Clcn7, the z-score is 1.44.

Regarding GCAGAGUGUGGUUAGUGGGTT against Cobl, the z-score is -0.218.

Consider GGACCAAAUCCUCUGAUUCTT against Bud13, for which the z-score was 2.74 (active).

On to GCUGAUGAACGAAUACAACTT against Kcnk5, for which the z-score is 1.25.

For GGUCAAUGCUACUAAUGAATT against Ankrd61, the z-score is 0.661.

Take GGAGCUAUAUUCUCACCCATT against Ptpn1: the z-score is -2.06 (active).

On to GGGAAACUUCUUCAUGGGUTT against Dazap2, for which the z-score is 0.0384.

With GCGGCUUUGGCAAUUCUCUTT against Olfr1361, the z-score is -1.13.

On to GCUCGAACAUCUCUUGGUCTT against Capn9, for which the z-score was 0.186.

As for GGACAGGAUCAGAGAAAGATT against Zbtb7c, the z-score was -2.15 (active).

As for GCCAAAGUAGUUGAACCUUTT against Cibar1, the z-score is -0.48.

Turning to CCUACUUUGGACUCUUUCATT against Tnfsf12, the z-score is -2.25 (active).

In the case of GGAAAGCCACUGUGUAAAATT against Armc9, the z-score is 0.594.

With CCCAAAGAUAGAGCUCUGUTT against Sec61a2, the z-score is -1.94.

Regarding GGAUUUGUUUUCAGAUGUGTT against Zfp329, the z-score is -1.56.

With GGCAUUUGAGUGGACUGUUTT against Hirip3, the z-score was 0.421.

With GCAGGGAAUAGCAAACUUATT against Nfil3, the z-score is 1.18.

As to CCUACAACAGAUGUGCAGCTT against Fam222b, the z-score was -1.82.

Turning to CCACGCUCUCAAGGUAUAGTT against Cyp2d22, the z-score is -2.81 (active).

Turning to “GGUGCAACAAUCAUUUGAATT against Casp4”, the z-score is -0.431.

For the sequence GCACAUUCAGAUGAGGACUTT against Rnf6, the z-score was -1.05.

With GGUUGAAAAUGUUGUCAGGTT against Atpsckmt, the z-score was -0.733.

GGGCAUGGAACAAGAUGUCTT against Nckipsd: the z-score is -2.43 (active).

For GCAACAGUGAAAUAGCACATT against Krit1, the z-score was 0.179.

For GGAGCUUAUCAACUACUAUTT against Cltc, the z-score is -0.181.

GCUGCUGGAAACUAGACUGTT against Cyp2b13: the z-score was -1.71.

Turning to CCGAGGUGAUUAGGAUAACTT against Traf3ip1, the z-score is -0.694.

GGGUUAGCCAGAGCUCUAATT against N4bp2l1: the z-score is 3.03 (active).

Take GGGACUGUACCCAGUUUAATT against Ccl27a: the z-score is 1.62.

For the sequence GCACAUGGGAGACUAUGAATT against Necab2, the z-score was -1.14.

GGUCGUGAUAUUAUUGGGUTT against Ddx47: the z-score was 2.91 (active).

As to CGAGCACACUUUUGAAGAATT against Gm5089, the z-score is 1.33.

Take GCAUAUGGACUUUCUGUCATT against Iws1: the z-score is -0.157.

For the sequence GUCUUCCCUCAUCCUUUGATT against Cox8a, the z-score is 0.902.

Take GGAAGACACACAGUACAUGTT against Rfx2: the z-score was 2.92 (active).

Turning to GGCUCAGAUCUUUGACUACTT against Pnp, the z-score was -0.232.
